From PubChem
Only some compounds are listed: those with a hit (about 6% of all), similar ones and a draw of the others.
D3 ag: qHTS of D3 Dopamine Receptor Agonist: qHTS. 0.58% of 410,000 active. max activation, %. AID 652048, 2013. D(3) dopamine receptor (Homo sapiens), P35462. D3R DiscoveRx beta-arrestin cells, luminescence, 90 min; in the data active = max activation above about 30%; also: 0% is about no effect
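Cells at 1500/well, incubated overnight, then treated with pinned compounds (dopamine as control) for 90 min at 37 degrees C. DiscoveRx reagent added for 30 - 60 minutes at room temperature; luminescence read.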
D1 antag: Antagonist of Human D 1 Dopamine Receptor: qHTS; D(1A) dopamine receptor (Homo sapiens), P21728; HEK293 TREx D1 cells, calcium flux, dopamine EC80; hits give low values; activity change, negative = inhibition, % at 10 µM; 3.2% of 360,000 active; AID 504652, 2011; in the data active = activity change below about -30%; also: % is scaled to controls: 0 for no effect and ±100 for the full control effect
Target sequence (P21728 whole entry, looked up): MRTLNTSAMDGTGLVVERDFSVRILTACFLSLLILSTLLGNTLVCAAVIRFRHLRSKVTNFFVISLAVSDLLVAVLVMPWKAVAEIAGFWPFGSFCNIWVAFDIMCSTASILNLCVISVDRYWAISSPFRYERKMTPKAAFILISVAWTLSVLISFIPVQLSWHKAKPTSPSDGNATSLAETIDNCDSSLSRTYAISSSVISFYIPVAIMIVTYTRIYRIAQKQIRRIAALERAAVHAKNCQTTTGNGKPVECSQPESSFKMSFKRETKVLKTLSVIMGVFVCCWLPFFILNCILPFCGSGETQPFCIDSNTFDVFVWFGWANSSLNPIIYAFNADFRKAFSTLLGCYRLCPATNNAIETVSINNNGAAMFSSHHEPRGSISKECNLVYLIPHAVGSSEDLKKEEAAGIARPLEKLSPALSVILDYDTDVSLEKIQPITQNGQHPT
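Calcium flux readout: force-coupled, inducible Hek293 Trex D1 line, cells induced overnight at 30 C with tetracycline, dye-loaded 30–90 min at RT. Antagonism scored against EC80 dopamine challenge given 180 s after compound.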
BCR signal inh: qHTS Assay to Find Inhibitors of Chronic Active B-Cell Receptor Signaling; ABC-DLBCL IkBa-CBG/CBR reporter, luminescence ratio, 4 h; AID 493014, 2011; 0.05% of 340,000 active; Potency, µM (titrated, usually from 46.1 µM), inactives show at the highest dose activity change, negative = inhibition, usual class: inhibitors; active = well fitted inhibition curve with a large enough effect in the signal ratio, with a control signal flat, not every such curve was filed as active; inconclusive = small, poorly fitted or top-dose-only effect, or effect the other way, or a change in a side signal; the % refers to the signal ratio;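 also: potency is read from the fitted curve at half-maximal effect; plate controls were basal doxycycline-induced cells for no effect and cells given 10 µM MG132 for full effect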
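Doxycycline induced both beetle luciferases in TMD8 lymphoma cells; IKK-driven degradation limits the IkappaBalpha-fused green signal, while red luminescence normalises for cell number and nonspecific effects. Compounds tested up to 46 uM, 4 hrs.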
D3 antag: qHTS of D3 Dopamine Receptor Antagonist: qHTS; D3R cells, DiscoveRx beta-arrestin luminescence, antagonist mode; hits give low values; max response, negative = inhibition, %; 2.5% of 360,000 active; AID 652054, 2013; in the data active = max response below about -50%; inconclusive = no clear call, values can overlap the other calls; also: % is scaled to controls: 0 for no effect and ±100 for the full control effect
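Cells plated overnight at 1500 cells/well, then exposed to library compounds with dopamine controls for 90 minutes at 37 degrees C. DiscoveRx reagent added for 30–60 minutes at room temperature; luminescence read, quantitative HTS format.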
D1 agonist: Allosteric Agonists of the Human D1 Dopamine Receptor: qHTS | D(1A) dopamine receptor (Homo sapiens), P21728 | HEK293 T-REx D1 cells, calcium flux, agonist mode | activation, % at 2 µM | 1% of 360,000 active | AID 504660, 2011; in the data active = activation above about 30%; also: 0% is about no effect
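Tetracycline-induced HEK293 TREx D1 cells, force-coupled to calcium signalling, were dye-loaded with a no-wash calcium kit. Compound was pin-added after a 10 s baseline. Fluorescence was read kinetically at 1 cycle/s for 180 s, with calcium rises flagged as agonism.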
D1 potentiator: Potentiators of Human D1 Dopamine Receptor: qHTS; D(1A) dopamine receptor (Homo sapiens), P21728; HEK293 TREx D1 cells, calcium flux, dopamine EC20 potentiation; potentiation, % at 10 µM; 0.036% of 360,000 active; AID 504651, 2011; in the data active = potentiation above about 30%; also: 0% is about no effect
* hit, by the source's call; ? = inconclusive; · = no result shown.

SMILES | D3 ag | D1 antag | BCR signal inh | D3 antag | D1 agonist | D1 potentiator
CCCCNC(=O)Cn1nc(N2CCN(c3ccccc3OC)CC2)ccc1=O | -9.3 | -42.1* | · | · | 0.8 | -0.8
CC(NC(=O)Cc1ccc(NC(=O)N2CCCCc3ccccc32)cc1)c1ccccc1 (stereo not given) | -0.1 | -3.0 | · | · | 4.9 | -4.8
Fc1ccc(NC(=S)NN2CCOCC2)cc1Cl | -7.6 | -32.3* | 2.8% | 2.4 | 3.6 | -2.9
O=S1(=O)CCOC[C@H](c2ccccc2)N1Cc1ccccc1 | 9.4 | -13.7 | -27.2% | 0.0 | 0.0 | -3.7
COc1ccc(C(CCN2CCCC(C)C2)c2c(OC)cc(OC)c3c(-c4ccccc4)cc(=O)oc23)cc1 (stereo not given) | -56.2 | -17.4 | ? | -53.2* | 28.6 | -10.4
COc1cccc(NS(=O)(=O)c2ccc(Br)s2)c1 | -3.7 | -34.8* | ? | ? | 19.3 | -3.5
CN(C)c1ccc(P(=O)(CC(=O)N/N=C/c2ccc(C#N)cc2)OCCCl)cc1 (stereo not given) | -25.4 | -5.5 | -28.4% | -62.7* | -0.2 | -4.9
COc1ccc(N2CCN(c3csc4ccccc4c3=O)CC2)cc1 | -1.4 | -8.9 | · | · | -0.2 | 0.1
Cc1ccccc1-c1cnc(C(O)c2c(C)cccc2C)[nH]1 (stereo not given) | -14.8 | · | · | -52.3* | · | ·
O=C(CCSCc1cnn(-c2ccccc2)c1-n1cccc1)NCc1ccc(Cl)cc1 | 3.7 | -51.7* | · | · | -1.0 | 0.7
CCN(Cc1ccccc1)Cc1c(O)ccc2c(=O)c(-c3ccc(Cl)cc3)coc12 | 2.9 | 7.9 | · | · | -1.0 | 2.7
C/C1=C2N=C(/C=C3N=C(/C(C)=C4\[N-]C(C(CC(N)=O)C4(C)CCC(=O)NCC(C)OP(=O)([O-])OC4C(CO)OC(n5cnc6cc(C)c(C)cc65)C4O)C4(C)N=C1C(CCC(N)=O)C4(C)CC(N)=O)C(CCC(N)=O)C\3(C)C)C(CCC(N)=O)C/2(C)CC(N)=O.[CH3-].[Co+3] (stereo not given) | -6.4 | · | · | · | · | ·
CCCCOc1ccc(S(=O)(=O)NC(=O)C2(C)CCN2C(=O)CCc2ccccc2)cc1 (stereo not given) | -2.5 | · | · | -50.2* | · | ·
CCNc1nc(C#N)nc2c1ncn2-c1cccc(Cl)c1 | · | -9.7 | · | · | 1.2 | -5.3
CC(C)CC1NC(=O)c2cccnc2-n2c1nc1ccccc1c2=O (stereo not given) | -2.7 | · | · | -24.0 | · | ·
Cc1nc(Cl)c(C(=O)NCc2ccccc2)c(C)c1Cl | -0.9 | 3.0 | -3.9% | -12.2 | 2.2 | -3.2
COC(=O)c1cccc(NC(=O)c2nsc3ccccc23)c1 | 0.8 | 8.1 | · | · | 21.2 | -2.6
Cc1nc2c([nH]c3ccc(Br)cc32)s1 | 0.8 | -5.4 | ? | -101.0* | 1.2 | -3.3
CC(C)OC(=O)CSc1nnc(-c2ccccc2)n1N | -1.0 | -0.3 | ? | -17.7 | -1.2 | -5.0
O=C(Oc1cccc2cccnc12)c1cccc([N+](=O)[O-])c1 | -21.1 | -9.4 | -6.5% | ? | 4.2 | -2.6
CCc1nn(CC(=O)NCCc2ccc(Cl)cc2)c(=O)c2cc3ccccc3n12 | 0.6 | 13.3 | · | · | -0.2 | -2.1
COc1ccc(CCC(=O)NNC(=S)NCc2ccc(F)cc2)cc1 | -7.0 | 14.2 | -18.0% | -9.8 | 5.1 | -3.5
Nc1ccn(C2OC(COP(=O)(O)O)C(O)C2O)c(=O)n1 (stereo not given) | 5.4 | · | · | 1.9 | · | ·
CC(=O)N1N=C(c2cccc([N+](=O)[O-])c2)OC1c1ccccc1Cl (stereo not given) | -3.0 | 6.5 | 0.3% | -59.6* | 3.2 | -0.9
CC(CN(C)C)CN1c2ccccc2Sc2ccc(C(F)(F)F)cc21 (stereo not given) | -20.1 | · | · | · | · | ·
SMILES | D3 ag | D1 antag | BCR signal inh | D3 antag | D1 agonist | D1 potentiator
O=C(Nc1ccc(OC(F)F)c(Cl)c1)Nc1ccc2c(c1)OCO2 | -4.6 | -35.9* | 0.0% | -4.8 | 17.2 | -8.7
COc1ccc2oc(C(=O)OCC(=O)N3CCCC3=O)c(C)c2c1 | -5.9 | 5.3 | ? | -1.4 | 4.2 | -8.3
O=C(Nc1ccc(-c2nc3ccccc3[nH]2)cc1)C1CCCN(Cc2ccn[nH]2)C1 (stereo not given) | 3.8 | · | · | 19.4 | · | ·
Cc1ccc(S(=O)(=O)N/N=C/c2cccc([N+](=O)[O-])c2)cc1 | 4.3 | -8.4 | ? | -0.1 | 4.9 | 2.0
CCOC(=O)c1c(CN2CCN(C)CC2)oc2ccc(O)cc12 | -2.8 | 5.0 | ? | -54.4* | 4.8 | -1.9
COc1ccc(CC(=O)NCC(c2ccc(Cl)cc2)N2CCOCC2)cc1 (stereo not given) | 3.8 | -43.1* | · | · | -3.1 | -1.1
Cc1ccc(NC(=O)Nc2nnc(N(C)C3CCCCC3)s2)c(Cl)c1 | -15.6 | -3.3 | · | · | 1.6 | -0.5
O=C(Cn1ccc(=O)[nH]c1=O)Nc1nccs1 | -10.1 | · | · | -8.5 | · | ·
O=C(Nc1ccc(N2CCOCC2)cc1)C1CCCCN1S(=O)(=O)c1ccccc1 (stereo not given) | 5.5 | -32.2* | ? | 9.5 | 5.3 | -3.0
C/C(CC1(O)C(=O)N(Cc2ccccc2)c2ccccc21)=N\O (stereo not given) | 2.0 | -11.7 | · | 11.0 | 0.8 | -6.7
COc1ccc(NC(=O)N(C)C[C@H]2Oc3ccc(NS(=O)(=O)c4cccs4)cc3C(=O)N([C@@H](C)CO)C[C@@H]2C)cc1 | 3.3 | · | ? | -11.7 | · | ·
Cc1ccc(C(=O)CC2(O)C(=O)N(Cc3ccccc3Cl)c3ccccc32)o1 (stereo not given) | 4.5 | -30.6* | ? | -21.1 | -1.4 | 10.9
Cc1ccc[n+](CC(=O)Nc2c(Cl)cc(Cl)cc2Cl)c1 | -2.9 | 19.5 | ? | -17.0 | 0.7 | -3.2
Cc1ccc(C)c(N2CCN(C(=O)c3ccc4nc(-c5ccco5)c(-c5ccco5)nc4c3)CC2)c1 | 33.6* | -4.3 | 16.4% | 37.5 | 0.6 | -1.6
Cc1cccc(CN2CCN(C3CN(C4CCCCC4)S(=O)(=O)C3)CC2)c1 (stereo not given) | -14.3 | · | · | -57.0* | · | ·
O=C(OCC(=O)N1CCN(c2ccccc2)CC1)c1ccccc1[N+](=O)[O-] | 8.1 | -36.2* | ? | -3.5 | 3.3 | -15.5
Cc1ccc(/C=C/c2onc(C)c2S(=O)(=O)N2CCC(C(=O)N3CCN(c4ccccc4F)CC3)CC2)cc1 | -2.0 | -12.6 | · | · | 5.6 | 1.1
COc1ccc(Cl)cc1-c1cc(C(=O)Nc2ccc(F)cc2)[nH]n1 | -19.3 | · | · | -68.7* | · | ·
COc1cc(C2C(C#N)=C(N)Oc3cc(O)ccc32)cc2c1OCO2 (stereo not given) | -2.4 | 6.6 | -2.7% | 6.4 | 10.3 | -5.8
N#C/C(=C\c1ccc(N2CCOCC2)o1)C(=O)NC1CCCCC1 | -0.9 | -2.7 | ? | -5.5 | 68.8* | -3.7
